Where “and” joins values, the source holds several entries; their conditions need not be identical. Equal values may be shown once. Hit rate of the full screen: of about 5,500 compounds, about 2,000 (36%) were called active. Not shown: some 18% with an inconclusive outcome. Rule as the data show it: active = normalized growth mostly below about 0.91 (no sharp cut-off); inconclusive = no clear call, values can overlap the other calls; inactive = mostly above about 0.92. The list shows a part of the results.
Test: chemical genetic growth profiling, strain panel (AID 1159580);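 also: tested at 20 µM; growth read once vehicle control cultures reached saturation at 30 °C; 1 = growth at the plate median or of vehicle wells; lower values mean less growth of the strain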
Conditions: S. cerevisiae deletion strains, growth OD

Measured: normalized growth

Oc1ccc2c3c1OC1[C@@H](O)CC[C@@]4(O)[C@@H](C2)N(CC2CCC2)CC[C@]314 (stereo partly specified)
inactive: locus YAL013W, strain DEP1, active compounds read low 1.01 | locus YAL021C, strain ccr4, active compounds read low 0.987 | locus YAL026C, strain drs2, active compounds read low 1.02 | locus YAL030W, strain snc1, active compounds read low 0.981 | locus YBL061C, strain skt5, active compounds read low 0.997 | locus YBR009C, strain hhf1, active compounds read low 1.01 | locus YBR021W, strain FUR4, active compounds read low 1.02 | locus YBR023C, strain chs3, active compounds read low 0.993 | locus YBR171W, strain sec66, active compounds read low 0.974 | locus YBR229C, strain ROT2, active compounds read low 1.02 | locus YBR231C, strain swc5, active compounds read low 0.997 | locus YBR279W, strain paf1, active compounds read low 0.999 | locus YCL011C, strain gbp2, active compounds read low 1.01 | locus YCL016C, strain dcc1, active compounds read low 1.02 | locus YCL029C, strain bik1, active compounds read low 1.03 | locus YCL061C, strain MRC1, active compounds read low 1 | locus YCL069W, strain vba3, active compounds read low 0.993 | locus YCR088W, strain abp1, active compounds read low 1.01 | locus YDL005C, strain med2, active compounds read low 0.989 | locus YDL035C, strain GPR1, active compounds read low 1.02 | locus YDL040C, strain nat1, active compounds read low 1 | locus YDL074C, strain BRE1, active compounds read low 1.04 | locus YDL101C, strain DUN1, active compounds read low 1.02 | locus YDL134C, strain PPH21, active compounds read low 1.02 | locus YDL185W, strain tfp1, active compounds read low 1.02 | locus YDL192W, strain arf1, active compounds read low 1.02 | locus YDR001C, strain nth1, active compounds read low 1.02 | locus YDR069C, strain doa4, active compounds read low 1 | locus YDR101C, strain arx1, active compounds read low 1.01 | locus YDR137W, strain rgp1, active compounds read low 1.01 | locus YDR150W, strain NUM1, active compounds read low 1.02 | locus YDR159W, strain sac3, active compounds read low 0.987 | locus YDR162C, strain NBP2, active compounds read low 1.02 | locus YDR195W, strain ref2 0.974 | locus YDR297W, strain sur2, active compounds read low 1.01 | locus YDR318W, strain mcm21, active compounds read low 1.02 | locus YDR334W, strain swr1, active compounds read low 0.994 | locus YDR335W, strain msn5, active compounds read low 1 | locus YDR388W, active compounds read low 1.01 | locus YDR392W, strain spt3, active compounds read low 1.01 | locus YDR502C, strain sam2, active compounds read low 1.02 | locus YEL003W, strain gim4, active compounds read low 1 | locus YEL037C, strain rad23, active compounds read low 0.988 | locus YEL061C, strain CIN8 (second series), active compounds read low 0.99 | locus YEL061C, strain CIN8, active compounds read low 1.01 | locus YER015W, strain faa2, active compounds read low 0.996 | locus YER016W, strain bim1, active compounds read low 1.01 | locus YER110C, active compounds read low 1.02 | locus YER111C, strain swi4, active compounds read low 0.997 | locus YER155C, strain BEM2 (second series), active compounds read low 0.963 | locus YER155C, strain BEM2, active compounds read low 1.01 | locus YER167W, strain BCK2, active compounds read low 1.02 | locus YFR010W, strain ubp6, active compounds read low 0.978 | locus YGL078C, strain dbp3, active compounds read low 1.01 | locus YGL086W, strain mad1, active compounds read low 1.01 | locus YGL167C, strain pmr1, active compounds read low 0.99 | locus YGL173C, strain kem1, active compounds read low 0.98 | locus YGL227W, strain vid30, active compounds read low 0.986 | locus YGL240W, strain doc1, active compounds read low 1.01 | locus YGL248W, strain PDE1, active compounds read low 1.02 | locus YGL253W, strain hxk2, active compounds read low 1.01 | locus YGR078C, strain PAC10, active compounds read low 1.03 | locus YGR135W, strain pre9, active compounds read low 1.01 | locus YGR229C, strain SMI1, active compounds read low 1.03 | locus YGR252W, strain gcn5, active compounds read low 0.984 | locus YHR013C, strain ard1, active compounds read low 0.973 | locus YHR027C, strain rpn1, active compounds read low 0.996 | locus YHR030C, strain SLT2, active compounds read low 1.02 and 0.983 | locus YHR079C, strain IRE1 (second series), active compounds read low 1.02 | locus YHR079C, strain IRE1, active compounds read low 0.966 | locus YHR094C, strain hxt1, active compounds read low 1.01 | locus YHR129C, strain ARP1, active compounds read low 1 | locus YHR142W, strain chs7, active compounds read low 1.01 | locus YHR200W, strain rpn10, active compounds read low 1.01 | locus YIL066C, strain RNR3, active compounds read low 1.02 | locus YIL073C, strain SPO22, active compounds read low 1.07 | locus YIL125W, strain kgd1, active compounds read low 1.01 | locus YIR030C, strain dcg1, active compounds read low 1.01 | locus YJL092W, strain hpr5, active compounds read low 0.99 | locus YJL095W, strain BCK1 (second series), active compounds read low 0.985 | locus YJL095W, strain BCK1, active compounds read low 1.03 and 0.981 | locus YJL115W, strain asf1, active compounds read low 0.974 | locus YJL129C, strain trk1, active compounds read low 0.974 | locus YJL134W, strain LCB3, active compounds read low 1.01 | locus YJL154C, strain vps35, active compounds read low 0.999 | locus YJL164C, strain tpk1, active compounds read low 1.01 | locus YJL166W, strain qcr8, active compounds read low 0.986 | locus YJL168C, strain set2, active compounds read low 1.01 | locus YJL187C, strain SWE1 (second series), active compounds read low 1.03 | locus YJR043C, strain POL32, active compounds read low 1.04 | locus YJR066W, strain TOR1, active compounds read low 0.905

Reference: PubChem BioAssay AID1159580 (chemical genetic matrix, 2015)
